Measurements from PubChem BioAssay.
Active and inactive are the calls of the source.

Legend:
[1] = biological target: Albumin (Bos taurus) (UniProt P02769); experiment: compounds binding labelled BSA control protein – biochemical, small-molecule microarray, Alexa647 label, 635/667 nm fluorescence, artefact control for SMM control protein annotation, profiling panel (AID 1118); settings: BSA-A647 binding, fluorescence 635 nm, higher = more signal;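 also: score merges 667 nm emission intensity and signal-to-noise per printed compound spot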
[2] = probe aXIP binding to arrayed compounds – biochemical, NeuroSMM set, 635/667 nm fluorescence, primary screen (AID 1119); settings: small-molecule microarray, higher = more signal, called active from +8 up or from −8 down;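 also: probe is the protein aXip251-270 applied at 1 µg/mL to compound-printed slides; binding of probe to printed compounds measured as 667 nm fluorescence plus signal to noise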
[3] = probe aNOTCH3 binding on compound microarray – biochemical, small-molecule microarray, 635/667 nm fluorescence, primary screen (AID 1120); settings: higher = more signal;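 also: probe is a biotin-tagged antibody raised against NOTCH3 rather than NOTCH3 protein; score merges spot fluorescence near 667 nm with spot signal to noise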
[4] = probe aNOTCH2 binding on compound microarray – biochemical, small-molecule microarray, 635/667 nm fluorescence, primary screen (AID 1121); settings: higher = more signal;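 also: score merges feature fluorescence read at 667 nm with its signal to noise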
[5] = biological target: Carbonic anhydrase 2 (Homo sapiens) (UniProt P00918); experiment: compounds binding carbonic anhydrase 2 – biochemical, small-molecule microarray, Alexa647-labelled CAII, profiling panel (AID 1122); settings: CAII-A647 binding fluorescence, higher = more signal
[6] = COS7 lysate on small-molecule microarray, probe aHis, 635 nm (AID 1123); settings: COS7 cell lysate, fluorescence, higher = more signal;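 also: z-score combines 667nm fluorescence intensity with signal-to-noise per printed compound spot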
[7] = probe aLAP1 signal on lysate-treated microarray – cell lysate, small-molecule microarray, COS7 lysate, primary screen (AID 1124); settings: probe aLAP1, fluorescence, higher = more signal;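 also: lysate comes from COS7 cells expressing LAP1 and is applied at 0.3 µg/mL; score merges spot fluorescence near 667 nm with signal-to-noise over triplicate slides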
[8] = test system: Sam68 (KHDRBS1); experiment: compounds binding KHDRBS1 protein – biochemical, small-molecule microarray, 635 nm fluorescence, primary screen (AID 1125); settings: higher = more signal;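 also: score merges 667 nm channel intensity with signal to noise over triplicate slides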
[9] = test system: Chordin-like protein 2 (CHRDL2); experiment: compounds binding chordin-like 2 – biochemical, small-molecule microarray, 635 nm fluorescence, primary screen (AID 1126); settings: fluorescence 635 nm, higher = more signal;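 also: printed compound slides probed with Chrdl2 protein at 4 µg/mL for 1 h at 4 C; score merges 667 nm emission intensity with signal to noise over three replicate slides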
[10] = biological target: Concanavalin-A (Canavalia ensiformis) (UniProt P02866); experiment: compounds binding concanavalin A lectin – biochemical, small-molecule microarray, Alexa647 label, 635 nm, artefact control for SMM control protein annotation, primary screen (AID 1127); settings: ConA-A647 binding fluorescence, higher = more signal;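 also: z combines 667 nm emission intensity with signal-to-noise across three replicate slides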
[11] = compounds binding Alexa647 anti-His antibody – biochemical, small-molecule microarray, 635 nm fluorescence, artefact control for SMM control protein annotation, primary screen (AID 1128); settings: higher = more signal;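 also: score merges feature fluorescence with signal-to-noise for each printed compound spot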
[12] = test system: Human papillomavirus type 1a E7 protein (residues 1-88); experiment: HPV1a E7 small-molecule binders, primary screen, biochemical, small-molecule microarray, residues 1-88, 635 nm (AID 1129); settings: small-molecule microarray binding, fluorescence 635 nm; higher = more signal
[13] = biological target: Focal adhesion kinase 1 (Homo sapiens) (UniProt Q05397); experiment: PTK2 protein binding on printed compound slides – biochemical, small-molecule microarray, 635/667 nm fluorescence, BSA, DTT, primary screen (AID 1130); settings: 635 nm fluorescence, higher = more signal;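 also: composite of spot emission at 667 nm and signal to noise over triplicate slides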
[14] = test system: Fibrinogen (Alexa647-labelled); experiment: Alexa647-fibrinogen binding to printed small molecules – biochemical, small-molecule microarray, 635/667 nm fluorescence, artefact control for SMM control-protein annotation, profiling panel (AID 1131); settings: fibrinogen-A647 binding fluorescence, higher = more signal;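 also: z-score merges 667 nm fluorescence with per-spot signal-to-noise over triplicate slides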
[15] = biological target: Follistatin (Homo sapiens) (UniProt P19883); experiment: FST protein binding to printed compounds – biochemical, small-molecule microarray, 635/667 nm fluorescence, primary screen (AID 1132); settings: 635 nm fluorescence, higher = more signal
[16] = biological target: Fibroblast growth factor 2 (Homo sapiens) (UniProt P09038); experiment: basic fibroblast growth factor binding to printed compounds – biochemical, small-molecule microarray, 635/667 nm fluorescence, primary screen (AID 1133); settings: FGF2, fluorescence 635/667, higher = more signal
[17] = JC-1 mitochondrial potential readout, lung cancer cells – cell-based, A549, JC-1 fluorescence, basal, 24 h, 100 nL, profiling panel (AID 1138); settings: higher = more signal;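 also: A549 lung adenocarcinoma cells under basal conditions with no added stimulus; test concentration not given here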
[18] = test system: Lefty1; experiment: Lefty1 protein binding to printed compounds – biochemical, small-molecule microarray, 635/667 nm fluorescence, primary screen (AID 1139); settings: fluorescence 635/667, higher = more signal
[19] = test system: wheat germ agglutinin (Triticum aestivum), Alexa647-labelled; experiment: Alexa647-WGA lectin binding to printed small molecules – biochemical, small-molecule microarray, 635/667 nm fluorescence, artefact control for SMM control-protein annotation, profiling panel (AID 1140); settings: WGA-A647 binding, 635 nm fluorescence, higher = more signal;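 also: score merges 667 nm feature emission with signal to noise over triplicate slides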
[20] = biological target: Luciferin 4-monooxygenase (Photinus pyralis) (UniProt P08659); experiment: inhibition of purified Photinus pyralis luciferase – biochemical, luminescence, purified enzyme, 2006 set, primary screen (AID 1141); settings: purified firefly luciferase, SteadyGlo luminescence, 30 min; higher = more signal, called active from +8 up or from −8 down;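 also: cell-free assay with purified firefly luciferase at 100 ng per well in PBS; test concentration not given here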
Luciferin 4-monooxygenase (Photinus pyralis), sequence (P08659 whole entry, looked up): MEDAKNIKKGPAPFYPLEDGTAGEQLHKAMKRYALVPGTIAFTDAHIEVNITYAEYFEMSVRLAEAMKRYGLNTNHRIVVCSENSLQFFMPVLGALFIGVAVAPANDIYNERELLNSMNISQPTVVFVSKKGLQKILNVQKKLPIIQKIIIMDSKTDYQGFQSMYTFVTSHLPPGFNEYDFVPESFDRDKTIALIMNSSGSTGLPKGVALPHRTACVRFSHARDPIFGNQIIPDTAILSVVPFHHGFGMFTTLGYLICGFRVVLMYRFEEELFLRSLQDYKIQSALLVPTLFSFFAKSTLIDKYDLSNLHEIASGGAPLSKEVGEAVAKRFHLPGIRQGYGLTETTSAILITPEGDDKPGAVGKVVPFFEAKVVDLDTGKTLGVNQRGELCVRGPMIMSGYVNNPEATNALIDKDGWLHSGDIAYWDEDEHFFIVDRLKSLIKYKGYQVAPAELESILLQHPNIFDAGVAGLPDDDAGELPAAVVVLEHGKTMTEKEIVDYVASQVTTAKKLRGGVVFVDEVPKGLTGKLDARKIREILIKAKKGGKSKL

Fibroblast growth factor 2 (Homo sapiens), sequence (P09038 whole entry, looked up): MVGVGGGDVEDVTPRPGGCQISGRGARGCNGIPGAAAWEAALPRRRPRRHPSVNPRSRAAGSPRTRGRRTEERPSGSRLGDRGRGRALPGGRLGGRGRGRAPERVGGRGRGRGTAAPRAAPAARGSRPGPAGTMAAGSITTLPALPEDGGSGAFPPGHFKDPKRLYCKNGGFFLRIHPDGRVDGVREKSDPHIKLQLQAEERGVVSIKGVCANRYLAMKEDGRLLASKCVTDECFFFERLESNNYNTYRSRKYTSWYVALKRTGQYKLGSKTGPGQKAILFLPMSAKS
Concanavalin-A (Canavalia ensiformis), sequence (P02866 whole entry, looked up): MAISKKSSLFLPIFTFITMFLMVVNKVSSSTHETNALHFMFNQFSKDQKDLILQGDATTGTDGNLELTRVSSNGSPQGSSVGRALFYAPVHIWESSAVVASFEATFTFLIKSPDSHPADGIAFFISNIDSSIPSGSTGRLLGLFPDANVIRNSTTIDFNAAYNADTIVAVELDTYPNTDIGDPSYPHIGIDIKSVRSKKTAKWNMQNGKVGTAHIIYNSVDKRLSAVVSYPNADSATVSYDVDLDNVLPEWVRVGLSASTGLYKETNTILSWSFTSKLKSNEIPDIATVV
Follistatin (Homo sapiens), sequence (P19883 whole entry, looked up): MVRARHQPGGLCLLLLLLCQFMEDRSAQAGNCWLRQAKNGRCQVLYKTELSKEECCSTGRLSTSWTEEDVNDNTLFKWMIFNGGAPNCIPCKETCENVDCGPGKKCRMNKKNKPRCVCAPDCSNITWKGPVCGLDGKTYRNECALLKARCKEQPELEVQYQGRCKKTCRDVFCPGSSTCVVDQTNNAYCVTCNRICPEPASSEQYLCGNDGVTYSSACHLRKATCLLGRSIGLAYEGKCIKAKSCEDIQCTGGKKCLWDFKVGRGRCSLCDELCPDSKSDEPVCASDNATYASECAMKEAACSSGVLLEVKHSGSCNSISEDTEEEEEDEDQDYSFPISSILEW
Focal adhesion kinase 1 (Homo sapiens), sequence (Q05397 whole entry, looked up): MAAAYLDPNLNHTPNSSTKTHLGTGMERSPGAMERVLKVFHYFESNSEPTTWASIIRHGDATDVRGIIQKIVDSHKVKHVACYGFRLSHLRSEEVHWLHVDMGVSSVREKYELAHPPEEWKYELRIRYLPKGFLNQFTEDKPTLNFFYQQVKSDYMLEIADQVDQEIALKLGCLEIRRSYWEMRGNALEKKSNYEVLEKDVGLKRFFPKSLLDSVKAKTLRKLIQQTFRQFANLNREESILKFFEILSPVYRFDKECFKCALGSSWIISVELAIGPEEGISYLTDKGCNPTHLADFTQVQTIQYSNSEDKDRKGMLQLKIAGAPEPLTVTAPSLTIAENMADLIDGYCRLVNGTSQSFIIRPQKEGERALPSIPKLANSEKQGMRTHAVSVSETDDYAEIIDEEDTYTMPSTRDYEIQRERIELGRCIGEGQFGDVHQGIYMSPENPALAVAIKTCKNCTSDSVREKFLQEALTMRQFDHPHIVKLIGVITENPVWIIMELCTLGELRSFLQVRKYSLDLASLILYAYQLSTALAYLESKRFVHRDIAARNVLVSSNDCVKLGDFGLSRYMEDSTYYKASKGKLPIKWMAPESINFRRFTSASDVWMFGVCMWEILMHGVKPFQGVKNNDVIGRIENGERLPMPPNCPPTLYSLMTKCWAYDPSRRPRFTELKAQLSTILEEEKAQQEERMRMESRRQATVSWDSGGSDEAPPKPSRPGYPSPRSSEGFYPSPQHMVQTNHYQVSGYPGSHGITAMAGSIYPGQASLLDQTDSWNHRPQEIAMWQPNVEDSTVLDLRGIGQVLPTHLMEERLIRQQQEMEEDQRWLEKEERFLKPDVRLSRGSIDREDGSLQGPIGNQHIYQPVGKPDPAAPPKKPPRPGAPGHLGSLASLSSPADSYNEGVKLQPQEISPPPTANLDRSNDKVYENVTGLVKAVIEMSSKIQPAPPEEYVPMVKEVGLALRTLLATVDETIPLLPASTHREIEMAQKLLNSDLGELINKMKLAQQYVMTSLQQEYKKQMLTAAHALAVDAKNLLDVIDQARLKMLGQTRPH
Albumin (Bos taurus), sequence (P02769 whole entry, looked up): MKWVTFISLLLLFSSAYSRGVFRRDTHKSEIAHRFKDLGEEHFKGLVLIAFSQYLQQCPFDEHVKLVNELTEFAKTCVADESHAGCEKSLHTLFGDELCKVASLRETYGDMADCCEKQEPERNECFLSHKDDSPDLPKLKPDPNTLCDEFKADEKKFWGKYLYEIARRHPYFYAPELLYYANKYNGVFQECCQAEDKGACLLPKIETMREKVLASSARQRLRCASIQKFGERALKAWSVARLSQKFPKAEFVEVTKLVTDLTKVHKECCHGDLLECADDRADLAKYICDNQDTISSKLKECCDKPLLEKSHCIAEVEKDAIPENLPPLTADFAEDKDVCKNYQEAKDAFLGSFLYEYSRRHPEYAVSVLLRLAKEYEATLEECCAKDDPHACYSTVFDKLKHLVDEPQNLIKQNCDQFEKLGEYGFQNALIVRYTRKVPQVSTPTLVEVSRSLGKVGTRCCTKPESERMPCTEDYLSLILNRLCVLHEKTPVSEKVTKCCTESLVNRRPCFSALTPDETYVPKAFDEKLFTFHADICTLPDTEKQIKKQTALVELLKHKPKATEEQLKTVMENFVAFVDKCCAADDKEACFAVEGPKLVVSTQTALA

SMILES | composite z-score [1] | composite Z-score [2] | composite z-score [3] | composite z-score [4] | composite z-score [5] | composite z-score [6] | composite z-score [7] | composite z-score [8] | composite z-score [9] | composite z-score [10] | composite z-score [11] | composite z-score [12] | composite z-score [13] | composite z-score [14] | composite z-score [15] | composite z-score [16] | z-score [17] | composite z-score [18] | composite z-score [19] | z-score [20]
COC(=O)[C@H](C)NC(=O)CCC1CC(OC(=O)NCc2cccc3ccccc23)CC2(CCCC(COC(=O)NCC(c3ccccc3)c3ccccc3)O2)O1 (stereo not given in full) | 0.576 | -0.171 (inactive) | 0.0242 | -0.0895 | 0.553 | 1.27 | 0.433 | 1.32 | -0.087 | 0.423 | 1.04 | 1.15 | 0.713 | 0.665 | 0.376 | 0.227 | 1.17 | 0.554 | 0.661 | 1.22 (inactive)
COc1ccc(C#C[C@@H]2C=C[C@H](OC(C)=O)[C@@H](COC(C)=O)O2)cc1 | 0.18 | -0.153 (inactive) | -0.0077 | -0.153 | 0.61 | 0.759 | -0.019 | 0.112 | 0.867 | 0.536 | 1.01 | 0.282 | 0.0919 | 0.0177 | 0.567 | 0.183 | 0.0859 | 0.649 | 0.217 | -1.06 (inactive)
CCOC(=O)[C@H](CC(C)C)NC(=O)CCC1CC(OC(=O)NCc2cccc3ccccc23)CC2(CCCC(COC(=O)NCc3ccncc3)O2)O1 (stereo not given in full) | 0.323 | -0.0775 (inactive) | -0.0658 | -0.14 | 0.215 | 0.502 | 0.218 | 1.29 | 0.351 | 0.67 | 0.894 | 1.19 | 0.0121 | 0.839 | 0.768 | 1.58 | 1.42 | 1.01 | 0.725 | 0.301 (inactive)
C=CC[C@@H]1C=C[C@H](ON=C(C)CCC(=O)OC[C@H]2O[C@H](C#Cc3ccccc3)C=C[C@@H]2Oc2ccc(C)cc2)[C@@H](CO)O1 | 0.791 | 0.153 (inactive) | -0.0898 | -0.101 | 0.286 | 1.23 | 0.441 | 1.29 | 0.126 | 1.13 | -0.443 | 0.828 | -0.0073 | 0.955 | 0.656 | 0.42 | -0.0271 | 0.842 | -0.0056 | 0.666 (inactive)
CCOC(=O)NN=C1C[C@@H](O)[C@@H](O)[C@@H]2[C@@H]3C(=O)N(c4ccc(F)cc4F)C(=O)[C@@H]3CC[C@@H]12 | 0.66 | 0.16 (inactive) | -0.144 | -0.156 | -0.103 | 0.218 | 0.196 | 0.591 | 0.312 | 0.307 | 0.508 | 0.574 | 0.252 | 0.331 | 0.519 | 0.187 | -0.389 | 0.775 | 0.455 | 1.04 (inactive)
COc1cccc([C@H]2Oc3ccc(OC)cc3C(=NO[C@H](C)c3cn([C@H](CO)Cc4ccccc4)nn3)[C@@H]2O)c1 | -1.28 | -0.372 (inactive) | -0.208 | -0.187 | 0.406 | 0.418 | 0.0672 | -0.779 | 0.08 | -2.12 | 0.533 | -0.323 | -0.181 | -0.095 | -0.0053 | 0.185 | -0.685 | 0.0027 | -0.124 | 0.417 (inactive)
